Source: ChEMBL document CHEMBL1857833, “Screening and optimization of specific chemical series against human African Trypanosomiasis (HAT)”
The campaign covered roughly 4,400 compounds. About 390 (8.9%) showed an effect of 50% or more. Many of the other results were omitted from the sample, so strong results are more common in it than they were.

test system: Trypanosoma brucei; assay: DNDI: Inhibition of Human African Trypanosomiasis, SBRI 427, in vitro at 2 ug.mL-1; format: functional

SMILES | % inhibition
COCCN(Cc1coc(-c2ccccc2Cl)n1)C(C)C | -24%
CCCN/C(=N\O)c1ccc(C)nc1Oc1ccc(SC)c(C)c1 | 11%
COCC(C)NCc1coc(-c2cccc(C)c2)n1 (centres undefined) | 19%
CCOc1ccc(-c2nc(Cn3nc(N)cc3C)co2)cc1 | 99%
Cc1ccc(/C(=N/O)NC2CC2)c(Oc2ccc(Cl)cc2)n1 | 9%
CCCCCCC(C)NCc1coc(-c2cccc(C)c2)n1 (centres undefined) | 0%
COc1ccc(CN/C(=N\O)c2ccnc(Oc3ccc(C)c4c3CCC4)c2)cc1 | 21%
O/N=C(\NCc1ccncc1)c1ccc(Oc2cccc(F)c2)nc1 | 50%
Cc1ccc(/C(=N/O)NC2CC(C)CC(C)(C)C2)c(Oc2cc(Cl)ccc2Cl)n1 (centres undefined) | 7%
O/N=C(\NCc1cccnc1)c1cccnc1Oc1ccc(F)cc1 | 2%
CCOc1cccc(-c2nc(CN3CCN(c4cc(C)nc5ccccc45)CC3)co2)c1 | 11%
CCCC(CCC)NCc1coc(-c2ccc(O)cc2)n1 | 14%
CCCCN(CC#N)Cc1coc(-c2ccc(OC)cc2)n1 | 1%
CC1CC(C)CN(/C(=N\O)c2ccnc(Oc3cccc(C(C)C)c3)c2)C1 (centres undefined) | 58%
FC(F)(F)c1ccc(-c2nc(CNc3cc[nH]n3)co2)cc1 | 40%
Cc1ccccc1-c1nc(CNCCN2CCOCC2)co1 | 6%
CCOc1ccc(Oc2cc(/C(=N/O)N3CCC4CCCCC4C3)ccn2)cc1 (centres undefined) | 16%
CC1CCN(/C(=N\O)c2ccnc(Oc3ccc(F)c(F)c3)c2)CC1 | 41%
CC(C)(C)CNCc1coc(-c2ccc(Cl)cc2Cl)n1 | 14%
COc1ccc(Oc2cc(/C(=N/O)NCC(C)C)ccn2)cc1 | 93%
Cc1ccc(/C(=N/O)N2CCCN(C)CC2)c(Oc2cc(Cl)ccc2Cl)n1 | 55%
CCOC(=O)CC(C)NCc1coc(-c2ccc(Cl)cc2Cl)n1 (centres undefined) | -1%
O/N=C(\NCc1ccccc1)c1cccnc1Oc1c(F)cccc1F | 3%
CN1CCC(N(C)Cc2coc(-c3cccc4ccccc34)n2)CC1 | 69%
CCN(Cc1coc(-c2cccc3ccccc23)n1)c1ccc2c(c1)OCO2 | 29%
CC(C)c1ccccc1Oc1ncccc1/C(N)=N/O | 7%
Clc1ccccc1-c1nc(CN(CCc2ccccc2)Cc2ccccc2)co1 | 17%

SMILES | % inhibition
O/N=C(/c1ccnc(Oc2ccc(F)c(Cl)c2)c1)N1CCSC1 | -2%
COc1cc(CNCc2coc(-c3ccc(C)cc3)n2)cc(OC)c1OC | 9%
COc1cc(C)ccc1Oc1nc(C)ccc1/C(=N/O)NCC1CC1 | 100%
CN1CCCC1CCNCc1coc(-c2ccccc2Br)n1 (centres undefined) | 57%
CN(Cc1cccnc1)Cc1coc(-c2ccc(Cl)cc2Cl)n1 | 36%
Cc1ccc(Oc2ncccc2/C(=N/O)NCc2cccnc2)c2c1CCC2 | 6%
Cc1ccc(Oc2cc(/C(=N/O)NCc3cccnc3)ccn2)c(C)c1 | -3%
CC(C)c1cccc(Oc2cc(/C(=N/O)N3CCC4CCCCC4C3)ccn2)c1 (centres undefined) | 9%
COc1cc(C)ccc1Oc1nc(C)ccc1/C(=N/O)NCc1cc(C)cc(C)c1 | 98%
COc1ccc(CN/C(=N\O)c2ccc(Oc3cccc(F)c3)nc2)cc1 | -3%
COc1ccc(Oc2nc(C)ccc2/C(=N/O)NCc2cc(F)cc(F)c2)cc1 | -8%
COc1ccc(N2CCN(Cc3coc(-c4ccccc4Cl)n3)CC2)cc1 | -8%
Fc1cccc(-c2nc(CN3CCC4CCCCC4C3)co2)c1 (centres undefined) | 0%
Cc1ccccc1-c1nc(CNCc2ccccc2C(F)(F)F)co1 | 7%
c1ccc(CN2CCC(NCc3coc(-c4cccc5ccccc45)n3)CC2)cc1 | 66%
CCc1nccn1Cc1coc(-c2ccc(Cl)cc2Cl)n1 | 22%
Fc1cccc(-c2nc(CNc3cc[nH]n3)co2)c1 | 45%
COc1cccc(-c2nc(CN3CCN(c4ccccc4)CC3)co2)c1 | 15%
C[C@H]1C(NCc2coc(-c3ccccc3Br)n2)C[C@@H]2C[C@H]1C2(C)C (some centres undefined) | 98%
O/N=C(\NCc1c(F)cccc1F)c1cccnc1OC1CCC1 | 10%
CC1CCN(/C(=N\O)c2ccc(Oc3c(F)c(F)cc(F)c3F)nc2)CC1 | 9%
O/N=C(\Nc1ccccc1)c1cccnc1Oc1ccc2ccccc2c1 | 14%
O/N=C(\NCC1CCCCC1)c1ccnc(Oc2ccc(F)c(Cl)c2)c1 | 5%
COc1cc2c(cc1OC)C(C(C)C)N(Cc1coc(-c3ccc(C)cc3)n1)CC2 (centres undefined) | 27%
COCC(C)N/C(=N\O)c1cccnc1OCC(C)C (centres undefined) | 5%
Cc1ccc(CN/C(=N\O)c2cccnc2Oc2cc(Cl)ccc2Cl)o1 | 100%
COC(=O)C1CCN(/C(=N\O)c2ccc(C)nc2Oc2ccc3ccccc3c2)CC1 | 19%

SMILES | % inhibition
O/N=C(\NC1CCCCC1)c1ccnc(Oc2ccc(Cl)cc2)c1 | 99%
Brc1ccccc1-c1nc(CNC23C[C@H]4C[C@@H](C2)C[C@@H](C3)C4)co1 | 48%
Cc1ccc(CN/C(=N\O)c2cccnc2Oc2c(F)cccc2F)o1 | 0%
CCC(C)(C)N/C(=N\O)c1ccc(Oc2cccc3ccccc23)nc1 | 95%
c1ccc2c(-c3nc(CNCCCN4CCOCC4)co3)cccc2c1 | 30%
CCc1ccc(Oc2ncccc2/C(N)=N/O)cc1 | 1%
O/N=C(/c1cccnc1Oc1c(F)cccc1F)N1CCC2CCCCC2C1 (centres undefined) | -13%
CCOc1ccccc1-c1nc(CN(CC)c2cccc3ccccc23)co1 | 4%
CCOc1ccccc1-c1nc(CN(CC)CCN(CC)CC)co1 | -5%
Cc1ccc(/C(=N/O)NCCN2CCCC2)c(Oc2ccc(F)cc2)n1 | 91%
O=C(c1ccco1)N1CCN(Cc2coc(-c3ccccc3F)n2)CC1 | 4%
C=CCN(Cc1coc(-c2ccc(C)cc2)n1)C1CCCC1 | 16%
COc1ccccc1CN/C(=N\O)c1ccc(C)nc1Oc1ccc(C)cc1C | 40%
Cc1ncn(Cc2coc(-c3ccc(Br)cc3)n2)c1C=O | 10%
O/N=C(\Nc1ccon1)c1ccc(Oc2cccc3cccnc23)nc1 | 13%
CSc1ccccc1Oc1ncccc1/C(=N/O)NCc1cccs1 | 28%
O/N=C(\NC1CCCCC1)c1cccnc1Oc1ccc2ccccc2c1 | 99%
C=CCN(C)Cc1coc(-c2cccc(OC)c2)n1 | 27%
COc1ccccc1CN/C(=N\O)c1ccc(C)nc1OCc1cccc(F)c1 | -8%
Cc1cccc(Oc2ccc(/C(=N/O)NC(C)C)cn2)c1 | 8%
CN(Cc1coc(-c2ccc(Cl)cc2Cl)n1)CC1OCCO1 | 30%
Cc1cc(C)cc(Oc2ccc(/C(=N/O)NC3CCN(Cc4ccccc4)C3)cn2)c1 (centres undefined) | -11%
O/N=C(/c1cccnc1Oc1ccccc1F)N1CCCCC1 | 23%
C=CCc1ccc(Oc2nc(C)ccc2/C(=N/O)NCC2CC2)c(OC)c1 | 44%
COCC(C)NCc1coc(-c2ccc(Cl)cc2Cl)n1 (centres undefined) | 2%
